Inconclusive results are not listed. The source made the active and inactive calls. Unless noted, calls follow the shape of the dose curve; as a rule, active = well fitted curve in the direction sought with a large enough effect; inconclusive = small, poorly fitted or top-dose-only effect, or another doubt; inactive = no such curve, though single readings can be large; an effect the other way counts as inactive or inconclusive.
Columns and labels:
[1] = molecular target: Cytochrome P450 1A2 (Homo sapiens) (UniProt P05177); experiment: p450-cyp1a2 (AID 410; calls by dose curve; also: potency is read from the fitted curve at half-maximal effect;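 as to activity change, negative = inhibition: -100% = full effect of reference inhibitor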)
Sequence of Cytochrome P450 1A2 (Homo sapiens) (P05177 whole entry, looked up): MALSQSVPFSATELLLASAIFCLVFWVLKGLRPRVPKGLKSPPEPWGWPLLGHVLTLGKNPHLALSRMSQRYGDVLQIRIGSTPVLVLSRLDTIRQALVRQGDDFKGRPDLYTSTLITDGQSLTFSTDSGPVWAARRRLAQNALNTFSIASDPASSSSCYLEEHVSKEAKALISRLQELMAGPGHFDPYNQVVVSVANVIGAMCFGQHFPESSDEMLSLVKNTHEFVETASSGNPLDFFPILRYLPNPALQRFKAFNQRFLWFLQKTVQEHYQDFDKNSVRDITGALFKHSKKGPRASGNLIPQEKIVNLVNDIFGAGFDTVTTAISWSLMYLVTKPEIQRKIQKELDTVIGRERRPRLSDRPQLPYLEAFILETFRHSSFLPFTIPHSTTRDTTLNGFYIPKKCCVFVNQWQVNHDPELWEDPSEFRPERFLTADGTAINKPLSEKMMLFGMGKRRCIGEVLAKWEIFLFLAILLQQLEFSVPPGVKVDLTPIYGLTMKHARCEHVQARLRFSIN
How it was run: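 Luminescent readout of luciferin formed from Luciferin-ME by human CYP1A2; data normalized against complete inhibition by 57 uM furafylline. Enzyme 20nM, substrate 100uM at Km, 100mM KPO4 buffer, 60 min reaction at room temperature.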

[2] = Stat Signaling Pathway (AID 446; active = well fitted curve in either direction with a large enough effect, not every such curve was filed as active;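 also: ME-180 cervical cancer cells given 40 pM IL-6 alongside compound; SIE-controlled beta-lactamase reporter measured as 460/530 nm FRET emission ratio; % is scaled to controls: 0 for no effect and ±100 for the full control effect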)
How it was run: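 Reporter line: ME-180 cervical carcinoma, SIE-beta-lactamase. Treatment: compound with 40 pM IL-6, 5 hrs, 37 C, in low-serum OPTI-MEM with 10 mM HEPES pH 7.3. Detection: 460/530 nm fluorescence.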

[3] = molecular target: Glucocorticoid receptor (Homo sapiens) (UniProt P04150); experiment: GR-GFP Redistribution (AID 450;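 active = compounds whose dose series gives a full or clear partial fitted curve of increased nuclear translocation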; also: potency is read from the fitted curve at half-maximal effect); conditions: U2OS GR-GFP nuclear translocation, laser cytometry, 2 h
Sequence of Glucocorticoid receptor (Homo sapiens) (P04150 whole entry, looked up): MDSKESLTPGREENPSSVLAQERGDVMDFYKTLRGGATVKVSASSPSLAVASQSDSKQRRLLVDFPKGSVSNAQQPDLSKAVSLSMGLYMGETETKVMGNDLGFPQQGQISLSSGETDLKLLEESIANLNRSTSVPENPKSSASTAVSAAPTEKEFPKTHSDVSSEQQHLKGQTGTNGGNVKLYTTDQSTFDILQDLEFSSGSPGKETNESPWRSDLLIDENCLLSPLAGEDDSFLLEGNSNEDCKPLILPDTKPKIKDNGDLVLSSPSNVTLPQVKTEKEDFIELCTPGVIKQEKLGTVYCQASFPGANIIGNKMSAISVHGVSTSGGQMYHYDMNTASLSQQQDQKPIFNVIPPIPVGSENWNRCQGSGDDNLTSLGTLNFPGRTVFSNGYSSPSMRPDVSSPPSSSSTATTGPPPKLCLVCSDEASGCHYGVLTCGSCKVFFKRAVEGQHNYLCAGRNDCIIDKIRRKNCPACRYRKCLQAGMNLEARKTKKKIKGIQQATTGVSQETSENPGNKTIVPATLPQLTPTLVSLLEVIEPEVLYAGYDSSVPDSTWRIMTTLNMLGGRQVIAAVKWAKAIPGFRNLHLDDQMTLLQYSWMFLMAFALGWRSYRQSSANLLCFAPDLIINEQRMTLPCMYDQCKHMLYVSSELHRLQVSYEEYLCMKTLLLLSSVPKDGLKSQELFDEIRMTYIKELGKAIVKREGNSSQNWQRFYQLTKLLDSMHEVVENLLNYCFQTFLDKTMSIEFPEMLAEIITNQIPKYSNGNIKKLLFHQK

[4] = molecular target: Cytochrome P450 2D6 (Homo sapiens) (UniProt P10635); experiment: qHTS Assay for Inhibitors and Substrates of Cytochrome P450 2D6 (AID 891); also: potency is read from the fitted curve at half-maximal effect; nearly all actives have a fitted effect of over 60% in size
Sequence of Cytochrome P450 2D6 (Homo sapiens) (P10635 whole entry, looked up): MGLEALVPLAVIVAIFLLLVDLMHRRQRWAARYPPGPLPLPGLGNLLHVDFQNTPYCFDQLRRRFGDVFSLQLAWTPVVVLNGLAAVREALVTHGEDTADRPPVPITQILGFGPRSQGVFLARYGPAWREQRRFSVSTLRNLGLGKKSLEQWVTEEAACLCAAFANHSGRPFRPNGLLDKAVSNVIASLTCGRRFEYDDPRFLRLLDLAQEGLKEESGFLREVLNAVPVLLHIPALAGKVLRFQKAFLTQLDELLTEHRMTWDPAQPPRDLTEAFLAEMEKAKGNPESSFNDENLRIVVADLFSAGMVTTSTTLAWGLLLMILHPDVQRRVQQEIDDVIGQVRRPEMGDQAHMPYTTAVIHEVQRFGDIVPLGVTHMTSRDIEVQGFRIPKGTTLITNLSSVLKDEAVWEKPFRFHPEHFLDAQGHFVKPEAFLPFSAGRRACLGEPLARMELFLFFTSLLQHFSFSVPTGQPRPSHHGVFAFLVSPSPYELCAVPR
How it was run: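 Human CYP2D6 (5 nM) with 30 uM Luciferin-ME EGE (at Km) in 100 mM KPO4, compound preincubated 10 min, then NADPH regeneration system for 60 min at room temperature. Luciferin read by luminescence; normalized to 1.43 uM quinidine.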

[5] = NFAT Signaling Pathway (AID 444; active = well fitted curve in either direction with a large enough effect, not every such curve was filed as active;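 also: carbachol stimulus at about its EC50 of 1 µM final; % is scaled to controls: 0 for no effect and ±100 for the full control effect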); conditions: Jurkat NFAT-bla M1, carbachol, beta-lactamase ratio, 5 h; at 17.2 µM (top of the series) unless noted
How it was run: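 Jurkat cells with NFAT-driven β-lactamase reporter and co-expressed M1 receptor, stimulated with carbachol (final 1 uM, ~EC50), compound titration, 5 h at 37 °C. CCF4 loaded 1 h at RT; 460/530 nm ratio gave %activity and AC50.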

[6] = molecular target: 3',5'-cyclic-AMP phosphodiesterase 4B (Homo sapiens) (UniProt Q07343); experiment: qHTS Assay for Inhibitors of PDE-IV (AID 607; active = well fitted activation curve with a large enough effect in the main read-out, with a control signal flat, not every such curve was filed as active; also: % of control where 0% means no effect)
Sequence of 3',5'-cyclic-AMP phosphodiesterase 4B (Homo sapiens) (Q07343 whole entry, looked up): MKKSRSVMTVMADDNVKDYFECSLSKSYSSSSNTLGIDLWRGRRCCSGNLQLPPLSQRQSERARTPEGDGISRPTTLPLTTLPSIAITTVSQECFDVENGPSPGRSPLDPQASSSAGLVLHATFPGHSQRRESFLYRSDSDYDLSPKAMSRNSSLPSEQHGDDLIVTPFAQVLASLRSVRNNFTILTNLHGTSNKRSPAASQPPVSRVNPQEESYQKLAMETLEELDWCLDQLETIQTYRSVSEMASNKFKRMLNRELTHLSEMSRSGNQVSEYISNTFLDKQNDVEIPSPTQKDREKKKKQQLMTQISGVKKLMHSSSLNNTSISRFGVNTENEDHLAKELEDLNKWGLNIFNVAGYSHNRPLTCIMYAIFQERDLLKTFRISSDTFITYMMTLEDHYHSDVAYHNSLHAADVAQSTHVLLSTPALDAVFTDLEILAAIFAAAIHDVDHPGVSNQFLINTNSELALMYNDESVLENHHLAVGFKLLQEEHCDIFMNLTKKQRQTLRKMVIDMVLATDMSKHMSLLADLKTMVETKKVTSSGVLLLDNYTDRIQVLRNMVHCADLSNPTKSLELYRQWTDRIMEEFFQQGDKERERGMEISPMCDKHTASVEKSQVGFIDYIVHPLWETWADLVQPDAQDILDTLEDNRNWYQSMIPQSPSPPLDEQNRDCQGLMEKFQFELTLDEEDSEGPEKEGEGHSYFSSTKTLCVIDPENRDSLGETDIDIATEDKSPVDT
How it was run: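 Cell-based read-out of cAMP via a modified cyclic nucleotide-gated channel and membrane potential dye (535/590 nm) in HEK293 cells expressing PDE4 endogenously. Compounds tested up to 22.9 uM final; 100 uM RO 20-1724 reference.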

[7] = S16 Schwann cell PMP22 intronic element beta-lactamase assay (AID 624044; calls by dose curve;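 also: 0% = DMSO and -100% = potassium clavulanate positive control; nearly all actives have a fitted effect of over 15% in size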)
How it was run: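 Rat S16 Schwann cells with beta-Lac driven by a PMP22 intronic element, compound-treated 24 h at 37 °C. LiveBLAzer FRET B/G read: 460 nm normalized to potassium clavulanate vs DMSO; 535 nm FRET as viability; concentration-effect curves classified.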

7G8 = experiment: qHTS profiling for inhibitors of Plasmodium falciparum proliferation (AID 504749); also: nearly all actives have a fitted effect of over 60% in size; also: potency is read from the fitted curve at half-maximal effect; conditions: P. falciparum in erythrocytes, SYBR Green DNA, 72 h; series mostly up to 12.8 µM
How it was run: (§1)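 P. falciparum-infected erythrocytes (0.3% parasitemia, 2.5% hematocrit) incubated with compound 72 h at 37 C, 5% CO2. Parasite DNA detected by SYBR Green after lysis, overnight at room temperature; normalised to 0.29 uM artemisinin and DMSO.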

DFO2036 = experiment: as above; conditions: P. falciparum in erythrocytes, SYBR Green DNA, 72 h; series mostly up to 12.8 µM
How it was run: as §1

ICS = experiment: as above; conditions: P. falciparum in erythrocytes, SYBR Green DNA, 72 h; series mostly up to 12.8 µM
How it was run: as §1

[8] = molecular target: DNA dC->dU-editing enzyme APOBEC-3G (Homo sapiens) (UniProt Q9HC16); experiment: qHTS for inhibitors of Vif-A3G interactions: Validation (AID 588379); also: 0% is about no effect
Sequence of DNA dC->dU-editing enzyme APOBEC-3G (Homo sapiens) (Q9HC16 whole entry, looked up): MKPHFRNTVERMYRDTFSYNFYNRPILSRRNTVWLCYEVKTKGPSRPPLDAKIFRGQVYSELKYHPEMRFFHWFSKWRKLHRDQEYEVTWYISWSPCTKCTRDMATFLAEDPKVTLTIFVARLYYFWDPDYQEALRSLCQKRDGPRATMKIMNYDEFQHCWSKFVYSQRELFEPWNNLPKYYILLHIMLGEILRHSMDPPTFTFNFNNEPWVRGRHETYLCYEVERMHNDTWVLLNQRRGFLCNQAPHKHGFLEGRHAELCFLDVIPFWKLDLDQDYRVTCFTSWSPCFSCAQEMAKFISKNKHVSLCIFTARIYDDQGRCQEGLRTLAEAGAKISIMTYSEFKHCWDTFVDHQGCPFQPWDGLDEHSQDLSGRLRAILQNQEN
How it was run: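 HeLa cells stably expressing Vif and A3G-eYFP, 700 cells/well, incubated overnight at 37 deg C, then exposed to compound overnight at 37 deg C. Inhibition of Vif-mediated degradation read as increased yellow fluorescence (Ex 488/Em 500-530) by laser-scanning cytometry.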

CP215 = experiment: qHTS profiling for inhibitors of Plasmodium falciparum proliferation (AID 504749); also: nearly all actives have a fitted effect of over 60% in size; also: potency is read from the fitted curve at half-maximal effect; conditions: P. falciparum in erythrocytes, SYBR Green DNA, 72 h; series mostly up to 12.8 µM
How it was run: as §1

DIV14 = experiment: as above; conditions: P. falciparum in erythrocytes, SYBR Green DNA, 72 h; series mostly up to 12.8 µM
How it was run: as §1

DIV17 = experiment: as above; conditions: P. falciparum in erythrocytes, SYBR Green DNA, 72 h; series mostly up to 12.8 µM
How it was run: as §1

GB4 = experiment: as above; conditions: P. falciparum in erythrocytes, SYBR Green DNA, 72 h; series mostly up to 12.8 µM
How it was run: as §1

W2 = experiment: as above; conditions: P. falciparum in erythrocytes, SYBR Green DNA, 72 h; series mostly up to 12.8 µM
How it was run: as §1

[9] = molecular target: Cytochrome P450 3A4 (Homo sapiens) (UniProt P08684); experiment: qHTS Assay for Activators of Cytochrome P450 3A4 (AID 885); also: nearly all actives have a fitted effect of over 65% in size
Sequence of Cytochrome P450 3A4 (Homo sapiens) (P08684 whole entry, looked up): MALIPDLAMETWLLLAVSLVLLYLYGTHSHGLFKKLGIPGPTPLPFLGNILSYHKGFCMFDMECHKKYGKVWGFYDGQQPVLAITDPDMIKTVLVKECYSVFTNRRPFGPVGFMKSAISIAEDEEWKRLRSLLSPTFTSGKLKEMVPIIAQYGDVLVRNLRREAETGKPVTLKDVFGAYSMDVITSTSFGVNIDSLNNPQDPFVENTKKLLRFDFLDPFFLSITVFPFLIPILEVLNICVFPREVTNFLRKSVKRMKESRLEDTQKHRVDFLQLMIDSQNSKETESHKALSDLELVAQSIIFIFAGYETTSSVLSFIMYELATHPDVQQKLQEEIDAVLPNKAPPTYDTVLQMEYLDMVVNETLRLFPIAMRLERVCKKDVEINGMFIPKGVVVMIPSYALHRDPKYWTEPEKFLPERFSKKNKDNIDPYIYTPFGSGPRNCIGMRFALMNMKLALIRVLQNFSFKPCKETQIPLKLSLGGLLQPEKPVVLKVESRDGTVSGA
How it was run: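 Signal was normalized against complete inhibition by 57 uM ketoconazole. The reaction used 20nM CYP3A4 with 25uM Luciferin-PPXE, 10-min compound preincubation and a 60-min NADPH-supported step at RT.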

C1CCC(C(C[C@@H]2CCCCN2)C2CCCCC2)CC1
inactive: outcome [2] | Potency [3] > 20.6 µM
active: Potency [1] 6.31 µM | Potency [4] 0.501 µM

CC(=O)N(C[C@@H](C)C(=O)O)c1c(I)cc(I)c(N)c1I
inactive: Potency [1] | activity change, negative = inhibition [5] -3.37% | outcome [2] | Potency [3] > 20.6 µM | outcome [6] | Potency [7] | Potency (7G8) | Potency (DFO2036) | Potency (ICS)

Cc1ccnc(N)c1
inactive: Potency [1] | Potency [3] > 46 µM | outcome [8]

O=C(OC[C@@H](O)CO)c1ccccc1Nc1ccnc2cc(Cl)ccc12
inactive: outcome [2] | outcome [6] | Potency (CP215)
active: Potency [1] 5.01 µM | Potency (7G8) 3.98 µM

CCC(=O)[C@@]1(C)[C@H](C)C[C@@H]2[C@@H]3CCC4=CC(=O)C=C[C@@]4(C)[C@H]3[C@H](O)C[C@]21C
active: Potency (7G8) 2 µM | Potency (ICS) 3.55 µM | Potency (W2) 5.1 µM
inactive: Potency [1] | outcome [2] | outcome [6] | Potency (CP215) | Potency (DFO2036) | Potency (DIV14) | Potency (DIV17) | Potency (GB4)

CCOC(=O)O[C@]1(C(=O)COC(=O)CC)CC[C@@H]2[C@@H]3CCC4=CC(=O)C=C[C@@]4(C)[C@H]3[C@H](O)C[C@]21C
active: Potency [3] 0.00356 µM
inactive: Potency [1] | outcome [2] | outcome [6] | Potency [9] | Potency [7] | Potency (7G8) | Potency (CP215) | Potency (DFO2036) | Potency (DIV14) | Potency (DIV17) | Potency (GB4) | Potency (ICS)

CO[C@@H]1CC[C@@]2(C)[C@@H](CC[C@@]3(C)[C@H]2CC=C2[C@H]4CC(C)(C)[C@H](O)[C@@H](OC(C)=O)[C@]4(CO)[C@H](O)C[C@]23C)[C@@]1(C)CO (tested in a mixture with another compound)
inactive: Potency [1] | Potency [3] > 20.6 µM | outcome [6]

NCC[C@H](O)C(=O)N[C@H]1C[C@@H](N)[C@@H](O[C@H]2O[C@@H](CN)[C@@H](O)[C@@H](O)[C@@H]2O)[C@@H](O)[C@@H]1O[C@H]1O[C@@H](CO)[C@@H](O)[C@@H](N)[C@@H]1O
inactive: Potency [1] | activity change, negative = inhibition [5] -4.44% | outcome [2] | Potency [3] > 20.6 µM | outcome [6]

CCN(CC)CCOC(=O)[C@@H](c1ccccc1)C1CCCCC1
inactive: outcome [2] | Potency [3] > 20.6 µM | Potency [9]
active: Potency [1] 1.26 µM | Potency [4] 0.631 µM

CCN(CC)[C@@H](C)CN1c2ccccc2Sc2ccccc21
active: Potency [1] 0.501 µM | Potency [4] 0.158 µM | Potency (GB4) 5.73 µM
inactive: outcome [2] | Potency [3] > 20.6 µM | outcome [6] | Potency [7] | Potency (CP215) | Potency (DFO2036)
